Source: PubChem BioAssay (NCI)
About 83,000 compounds went through this panel and 20% of them were active in at least one assay; those are over-represented in the sample as a whole.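 Treatment: one concentration, 48 hours, 96-well format. Scoring: percent growth, with anything below 10 considered active.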 Active and inactive are the calls of the source.

What was measured:
Assay in all cases: NCI-60 one-dose screen, 48 h (100 = growth as untreated, 0 = no growth, -100 = all killed)
Conditions in all cases: 10 µM unless noted
NCI-H23 lung = test system: NCI-H23 lung
NCI-H226 lung = test system: NCI-H226 lung
NCI-H322M lung = test system: NCI-H322M lung
HOP-62 NSCLC = test system: HOP-62 NSCLC
NCI-H460 lung = test system: NCI-H460 lung
HOP-92 NSCLC = test system: HOP-92 NSCLC
NCI-H522 lung = test system: NCI-H522 lung
A549/ATCC NSCLC = test system: A549/ATCC NSCLC
786-0 renal = test system: 786-0 renal
COLO 205 colon = test system: COLO 205 colon
DU-145 prostate = test system: DU-145 prostate
K-562 leukemia = test system: K-562 leukemia
MALME-3M melanoma = test system: MALME-3M melanoma
MDA-MB-231 breast = test system: MDA-MB-231 breast
RXF 393 renal = test system: RXF 393 renal
SF-268 CNS = test system: SF-268 CNS
SF-295 CNS = test system: SF-295 CNS
SF-539 CNS = test system: SF-539 CNS
M14 melanoma = test system: M14 melanoma

Row | Structure (SMILES) | growth (NCI-H23 lung) | growth (NCI-H226 lung) | growth (NCI-H322M lung) | growth (HOP-62 NSCLC) | growth (NCI-H460 lung) | growth (HOP-92 NSCLC) | growth (NCI-H522 lung) | growth (A549/ATCC NSCLC) | growth (786-0 renal) | growth (COLO 205 colon) | growth (DU-145 prostate) | growth (K-562 leukemia) | growth (MALME-3M melanoma) | growth (MDA-MB-231 breast) | growth (RXF 393 renal) | growth (SF-268 CNS) | growth (SF-295 CNS) | growth (SF-539 CNS) | growth (M14 melanoma)
1 | ClC1=C(Cl)C(Cl)=C(Cl)C1=Cc1ccc(Cl)cc1Cl | -53.5% (active) | -33.9% (active) | 11.3% (inactive) | 10.9% (inactive) | -16.3% (active) | -81% (active) | -22.8% (active) | -38.4% (active) | -40.3% (active) | -34.1% (active) | -5.47% (active) | 0.397% (active) | -30.8% (active) | -10.8% (active) | -94.8% (active) | -43.4% (active) | -16.6% (active) | -30% (active) | -30.1% (active)
2 | CCc1c(C(=O)Nc2ccc3ccccc3c2)[nH]c(C)c1C(C)=O | 85.8% (inactive) | 95.7% (inactive) | 98.9% (inactive) | 96.1% (inactive) | 101% (inactive) | 92.3% (inactive) | 68.7% (inactive) | 89.6% (inactive) | 104% (inactive) | 111% (inactive) | 107% (inactive) | 81.2% (inactive) | 95.7% (inactive) | 93.3% (inactive) | 96.7% (inactive) | 110% (inactive) | 102% (inactive) | 96.2% (inactive) | 93.8% (inactive)
3 | COc1cc(/C=C/C(=O)c2ccccc2O)ccc1OCCCOc1cc2c(cc1OC)C(=O)N1CCC[C@H]1C=N2 | 3.19% (active) | -3.94% (active) | -10.6% (active) | 9.86% (active) | -18.1% (active) | -27.4% (active) | -9.43% (active) | 6.93% (active) | -44.8% (active) | -3.82% (active) | 2.53% (active) | 76.3% (inactive) | -73.1% (active) | -20.6% (active) | -44.6% (active) | 0.95% (active) | -11% (active) | -1.54% (active) | -7.64% (active)
4 | CCN(Cc1ccc(CN(CC)C(=O)C(Br)Br)cc1)C(=O)C(Br)Br | 43.3% (inactive) | 59.1% (inactive) | 26.3% (inactive) | 74.8% (inactive) | 2.41% (active) | 60.7% (inactive) | 32.5% (inactive) | 25.2% (inactive) | 59.4% (inactive) | 3.56% (active) | 14.1% (inactive) | 27.1% (inactive) | 52.6% (inactive) | 28.2% (inactive) | 67.9% (inactive) | 51.6% (inactive) | 45.9% (inactive) | 53.6% (inactive) | 24.9% (inactive)
5 | CCCCCCCN(CCCCCCC)C(=N)c1ccc(OC)c2ccccc12 | -70.2% (active) | -73.1% (active) | -89% (active) | -85.9% (active) | -92% (active) | -86.6% (active) | -75.2% (active) | -83.7% (active) | -90.7% (active) | -73% (active) | -96.4% (active) | -47.9% (active) | -72% (active) | -77.2% (active) | -94.5% (active) | -91% (active) | -89.9% (active) | -88% (active) | -85.9% (active)
6 | O=c1cc(C2NCCc3c2[nH]c2ccccc32)c2c(ccc3ccccc32)o1 (centres undefined) | 79.6% (inactive) | 77% (inactive) | 62.7% (inactive) | 82.4% (inactive) | 48.1% (inactive) | 41% (inactive) | 62.4% (inactive) | 67.9% (inactive) | 59.1% (inactive) | 65.3% (inactive) | 59.6% (inactive) | 52.9% (inactive) | 60.1% (inactive) | 80.7% (inactive) | 44.2% (inactive) | 85.9% (inactive) | 81.8% (inactive) | 79.4% (inactive) | 65.2% (inactive)
7 | NC(=O)NNC(=O)c1ccccc1 | 103% (inactive) | 106% (inactive) | 109% (inactive) | 107% (inactive) | 103% (inactive) | 103% (inactive) | 107% (inactive) | 101% (inactive) | 101% (inactive) | 118% (inactive) | 115% (inactive) | 103% (inactive) | 110% (inactive) | 113% (inactive) | 113% (inactive) | 107% (inactive) | 106% (inactive) | 107% (inactive) | 107% (inactive)
8 | O=C1CCC(=O)N1Cc1ccccc1 | 86.7% (inactive) | 89.5% (inactive) | 98.2% (inactive) | 107% (inactive) | 106% (inactive) | 89.9% (inactive) | 102% (inactive) | 102% (inactive) | 104% (inactive) | 111% (inactive) | 105% (inactive) | 108% (inactive) | 110% (inactive) | 98% (inactive) | 87% (inactive) | 94.7% (inactive) | 102% (inactive) | 105% (inactive) | 94.7% (inactive)
9 | C[N+](C)(C)c1ccc(CC2c3ccccc3-c3ccccc32)cc1 | 78.5% (inactive) | 82.2% (inactive) | 87.8% (inactive) | 38.9% (inactive) | 87.3% (inactive) | 28.8% (inactive) | 59.9% (inactive) | 62% (inactive) | 73.9% (inactive) | 59.8% (inactive) | 101% (inactive) | 70.6% (inactive) | 74.9% (inactive) | 74.7% (inactive) | 103% (inactive) | 42.4% (inactive) | 79.1% (inactive) | 25.5% (inactive) | 75.4% (inactive)
10 | CC(Cc1nnc(SCC(=O)Nc2ccc(I)cc2)n1N)c1ccccc1 (centres undefined) | 99.8% (inactive) | 87.2% (inactive) | 95.7% (inactive) | 71% (inactive) | 96.1% (inactive) | 76.7% (inactive) | 82.8% (inactive) | 100% (inactive) | 72% (inactive) | 93.9% (inactive) | 94.5% (inactive) | 87.1% (inactive) | 108% (inactive) | 81.8% (inactive) | 53.7% (inactive) | 102% (inactive) | 127% (inactive) | 94.3% (inactive) | 95.3% (inactive)
11 | NC(=O)c1ccc2c(c1)OCO2 | 89.2% (inactive) | 98.5% (inactive) | 107% (inactive) | 112% (inactive) | 109% (inactive) | 90.2% (inactive) | 91.9% (inactive) | 105% (inactive) | 105% (inactive) | 113% (inactive) | 108% (inactive) | 115% (inactive) | 98.3% (inactive) | 100% (inactive) | 94.5% (inactive) | 97.2% (inactive) | 96.5% (inactive) | 104% (inactive) | 101% (inactive)
12 | O=S=Nc1ccc([N+](=O)[O-])cc1 | 95% (inactive) | 108% (inactive) | 95% (inactive) | 89.6% (inactive) | 102% (inactive) | 107% (inactive) | 81.5% (inactive) | 78.8% (inactive) | 92.1% (inactive) | 106% (inactive) | 84.8% (inactive) | 75.6% (inactive) | 96.8% (inactive) | 95.4% (inactive) | 111% (inactive) | 91.8% (inactive) | 98.9% (inactive) | 95.4% (inactive) | 94% (inactive)
13 | O=P([O-])(O)OP(=O)([O-])O.[NH-][C@H]1CCCC[C@@H]1[NH-].[OH-].[OH-].[Pt+4] | 102% (inactive) | 108% (inactive) | 115% (inactive) | 111% (inactive) | 106% (inactive) | 114% (inactive) | 93.4% (inactive) | 92.1% (inactive) | 107% (inactive) | 110% (inactive) | 109% (inactive) | 110% (inactive) | 111% (inactive) | 107% (inactive) | 115% (inactive) | 101% (inactive) | 87.1% (inactive) | 105% (inactive) | 120% (inactive)
14 | Cc1ccccc1C(=O)c1ccccc1C(=O)O | 100% (inactive) | 110% (inactive) | 108% (inactive) | 106% (inactive) | 111% (inactive) | 105% (inactive) | 102% (inactive) | 103% (inactive) | 97.9% (inactive) | 115% (inactive) | 110% (inactive) | 106% (inactive) | 109% (inactive) | 115% (inactive) | 118% (inactive) | 106% (inactive) | 109% (inactive) | 105% (inactive) | 96.3% (inactive)
15 | Nc1cccc2c1CN(C1CCC(=O)NC1=O)C2=O (centres undefined) | 99.4% (inactive) | 108% (inactive) | 111% (inactive) | 106% (inactive) | 102% (inactive) | 22.6% (inactive) | 56% (inactive) | 106% (inactive) | 107% (inactive) | 111% (inactive) | 107% (inactive) | 132% (inactive) | 119% (inactive) | 107% (inactive) | -17.4% (active) | 102% (inactive) | 116% (inactive) | 94.7% (inactive) | 101% (inactive)
16 | C=C1C(=O)O[C@H]2[C@H]1CC/C(Cn1cc(-c3ccccc3C(F)(F)F)nn1)=C\CC[C@@]1(C)O[C@@H]21 | 7.85% (active) | -45.6% (active) | 81.6% (inactive) | 37.3% (inactive) | 49.1% (inactive) | -70.4% (active) | -82.5% (active) | 42.9% (inactive) | -81.2% (active) | -78.8% (active) | -95.4% (active) | -13% (active) | -59.3% (active) | -33.4% (active) | -72.3% (active) | -4.71% (active) | 58.8% (inactive) | -74.9% (active) | -79.1% (active)
